Data published in the antibiotic and cytotoxicity screens of Wong et al. (2023).
The whole screen tested about 39,000 compounds, of which about 500 (1.3%) were called active. The full list was thinned out, with actives kept by preference.

System: S. aureus RN4220
Test: growth inhibition call (relative growth <= 0.2)
Conditions: 50 µM

SMILES | growth inhibition call
C[C@@H]1CN([C@@H](C)CO)C(=O)c2cc(NC(=O)Cc3ccccc3)ccc2O[C@@H](C)CCCCO[C@H]1CN(C)Cc1ccc2c(c1)OCO2 | inactive
COc1ccc(S(=O)(=O)Nc2ccc3c(c2)CC(=O)N([C@H](C)CO)C[C@@H](C)[C@H](CN(C)S(=O)(=O)c2ccc(F)cc2)O3)cc1 | inactive
Cc1noc(C)c1S(=O)(=O)N(C)C[C@H]1OCCCC[C@@H](C)Oc2ccc(NC(=O)Nc3ccc(F)cc3)cc2C(=O)N([C@@H](C)CO)C[C@@H]1C | inactive
O=C(NO)c1cn(-c2ccc(C[C@H]3C(=O)O[C@@H](Cc4ccccc4)[C@H]4C=C(/C=C/C5CC5)CN43)cc2)nn1 | inactive
COc1ccc(S(=O)(=O)N(C)C[C@@H]2Oc3cc(C4=CCCC4)ccc3S(=O)(=O)N([C@@H](C)CO)C[C@@H]2C)cc1 | inactive
CN1C(=O)c2cc(NC(=O)C3CCC3)ccc2OC[C@H]2O[C@H](CC(=O)NCCc3ccncc3)CC[C@H]21 | inactive
C[C@H]1[C@H](NC(=O)/C(=N\OC(C)(C)C(=O)O)c2csc(N)n2)C(=O)N1S(=O)(=O)O | inactive
COC(=O)c1c2oc(c1C(=O)OC)C(=O)N[C@H](Cc1ccccc1)Cn1cc(nn1)[C@@H](Cc1ccccc1)NC(=O)N[C@@H](COC(=O)NCCCCCC(=O)NO)CC2 | inactive
C[C@@H]1CN([C@H](C)CO)C(=O)c2cc(NC(=O)Nc3ccc4c(c3)OCO4)ccc2O[C@@H](C)CCCCO[C@@H]1CN(C)C(=O)CCC(F)(F)F | inactive
CC1CCC(C(C)C)C(=O)C1 (centres undefined) | inactive
C[C@H](CO)N1C[C@H](C)[C@@H](CN(C)Cc2ccc3c(c2)OCO3)Oc2c(NC(=O)c3ccncc3)cccc2C1=O | inactive
C=CC1=C(C(=O)O)N2C(=O)[C@@H](NC(=O)/C(=N\OCC(=O)O)c3csc(N)n3)[C@H]2SC1 | active
Cc1noc(C)c1S(=O)(=O)Nc1ccc2c(c1)C(=O)N([C@H](C)CO)C[C@H](C)[C@H](CN(C)Cc1ccccc1)OCCCC[C@@H](C)O2 | inactive
C[C@@H]1O[C@@H](O[C@@H]2[C@@H](O)[C@H](OCCc3ccc(O)c(O)c3)O[C@H](CO)[C@H]2OC(=O)/C=C/c2ccc(O)c(O)c2)[C@H](O)[C@H](O)[C@H]1O | inactive
C[C@H](CO)N1C[C@H](C)[C@H](CN(C)Cc2ccc3c(c2)OCO3)Oc2c(NC(=O)C3CC3)cccc2C1=O | inactive
Cc1ccc(S(=O)(=O)Nc2cccc3c2O[C@H](CN(C)S(=O)(=O)c2cn(C)cn2)[C@@H](C)CN([C@H](C)CO)C3=O)cc1 | inactive
O=C(NCCO)c1nc(NCCO)c2ccccc2n1 | inactive
CON=C(C(=O)NC1C(=O)N2C(C(=O)OCOC(=O)C(C)(C)C)=C(C=Cc3scnc3C)CSC12)c1csc(N)n1 (centres undefined) | active
COc1cccc2c1C(=O)c1c(O)c3c(c(O)c1C2=O)C[C@](O)(C(C)=O)C[C@H]3O[C@H]1C[C@@H](N)[C@@H](O)[C@@H](C)O1 | active
CC(=O)[C@]1(O)Cc2c(O)c3c(c(O)c2[C@@H](O[C@@H]2C[C@@H](N)[C@H](O)[C@@H](C)O2)C1)C(=O)c1c(O)cccc1C3=O | active
CO[C@@H]1CN(C)C(=O)c2ccc(NS(=O)(=O)CC(F)(F)F)cc2OC[C@H](C)N(Cc2nccs2)C[C@H]1C | inactive
C[C@@H]1CN([C@H](C)CO)C(=O)c2cc(NC(=O)CCCN(C)C)ccc2O[C@H]1CN(C)S(=O)(=O)c1cccs1 | inactive
COc1ccccc1CNC(=O)C[C@H]1CC[C@@H]2[C@H](COC[C@@H](O)CN2C(=O)Nc2ccc(Cl)cc2)O1 | active
NCc1cc2ccccc2s1 | inactive
